Test results from PubChem BioAssay AID1159580 (chemical genetic matrix, 2015).
Screen size: about 5,500 compounds; about 2,000 (36%) were called active. Another 18% or so got no clear call; they are omitted. Cut-off read from the data, not from the text of the source: active = normalized growth mostly below about 0.91 (no sharp cut-off); inconclusive = no clear call, values can overlap the other calls; inactive = mostly above about 0.92. This is one part of the list.

Assay: chemical genetic growth profiling, strain panel (AID 1159580);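 note: tested at 20 µM; growth read once vehicle control cultures reached saturation at 30 °C; 1 = growth at the plate median or of vehicle wells; lower values mean less growth of the strain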
Details: growth OD

Measured: normalized growth

CN1CCN(CCC=C2c3ccccc3Sc3ccc(S(=O)(=O)N(C)C)cc32)CC1
inactive: S. cerevisiae deletion strains, locus YJR043C, strain POL32, stronger effect = lower value 1.01 | S. cerevisiae deletion strains, locus YJR066W, strain TOR1, stronger effect = lower value 0.922 | S. cerevisiae deletion strains, locus YKL009W, strain mrt4, stronger effect = lower value 0.971 | S. cerevisiae deletion strains, locus YKL068W, stronger effect = lower value 1.01 | S. cerevisiae deletion strains, locus YKL085W, strain MDH1 (second series), stronger effect = lower value 1 | S. cerevisiae deletion strains, locus YKL085W, strain MDH1, stronger effect = lower value 1 | S. cerevisiae deletion strains, locus YKL160W, strain elf1, stronger effect = lower value 0.97 | S. cerevisiae deletion strains, locus YKL190W, strain CNB1, stronger effect = lower value 1.02 | S. cerevisiae deletion strains, locus YKR001C, strain vps1, stronger effect = lower value 0.916 | S. cerevisiae deletion strains, locus YKR026C, strain gcn3, stronger effect = lower value 1.01 | S. cerevisiae deletion strains, locus YKR091W, strain srl3, stronger effect = lower value 1.01 | S. cerevisiae deletion strains, locus YLL001W, strain dnm1, stronger effect = lower value 0.906 | S. cerevisiae deletion strains, locus YLL026W, stronger effect = lower value 1 | S. cerevisiae deletion strains, locus YLL041C, strain sdh2, stronger effect = lower value 0.992 | S. cerevisiae deletion strains, locus YLR027C, strain aat2, stronger effect = lower value 0.982 | S. cerevisiae deletion strains, locus YLR039C, strain RIC1, stronger effect = lower value 1.27 | S. cerevisiae deletion strains, locus YLR058C, strain SHM2, stronger effect = lower value 1.01 | S. cerevisiae deletion strains, locus YLR102C, strain apc9, stronger effect = lower value 0.964 | S. cerevisiae deletion strains, locus YLR113W, strain HOG1, stronger effect = lower value 0.983 | S. cerevisiae deletion strains, locus YLR221C, strain rsa3, stronger effect = lower value 0.979 | S. cerevisiae deletion strains, locus YLR258W, strain gsy2, stronger effect = lower value 0.991 | S. cerevisiae deletion strains, locus YLR262C, strain YPT6 (second series), stronger effect = lower value 1.11 | S. cerevisiae deletion strains, locus YLR262C, strain YPT6, stronger effect = lower value 1.31 | S. cerevisiae deletion strains, locus YLR320W, strain mms22, stronger effect = lower value 0.893 | S. cerevisiae deletion strains, locus YLR330W, strain CHS5, stronger effect = lower value 1 | S. cerevisiae deletion strains, locus YLR342W, strain FKS1 (second series), stronger effect = lower value 0.99 | S. cerevisiae deletion strains, locus YLR342W, strain FKS1, stronger effect = lower value 0.954 | S. cerevisiae deletion strains, locus YLR357W, strain rsc2, stronger effect = lower value 0.983 | S. cerevisiae deletion strains, locus YLR370C, strain arc18, stronger effect = lower value 0.964 | S. cerevisiae deletion strains, locus YLR371W, strain rom2, stronger effect = lower value 0.976 | S. cerevisiae deletion strains, locus YLR384C, strain iki3, stronger effect = lower value 1.02 | S. cerevisiae deletion strains, locus YML016C, strain PPZ1, stronger effect = lower value 1 | S. cerevisiae deletion strains, locus YML120C, strain ndi1, stronger effect = lower value 0.984 | S. cerevisiae deletion strains, locus YML124C, strain tub3, stronger effect = lower value 0.988 | S. cerevisiae deletion strains, locus YMR058W, strain fet3, stronger effect = lower value 0.954 | S. cerevisiae deletion strains, locus YMR078C, strain ctf18, stronger effect = lower value 0.983 | S. cerevisiae deletion strains, locus YMR125W, strain sto1, stronger effect = lower value 1 | S. cerevisiae deletion strains, locus YMR129W, stronger effect = lower value 1.03 | S. cerevisiae deletion strains, locus YMR205C, strain PFK2, stronger effect = lower value 0.96 | S. cerevisiae deletion strains, locus YMR231W, strain pep5, stronger effect = lower value 1.02 | S. cerevisiae deletion strains, locus YMR263W, strain SAP30, stronger effect = lower value 1.02 | S. cerevisiae deletion strains, locus YMR307W, strain GAS1, stronger effect = lower value 1.07 | S. cerevisiae deletion strains, locus YNL067W, strain RPL9B, stronger effect = lower value 1.01 | S. cerevisiae deletion strains, locus YNL071W, strain lat1, stronger effect = lower value 0.978 | S. cerevisiae deletion strains, locus YNL183C, strain NPR1, stronger effect = lower value 0.946 | S. cerevisiae deletion strains, locus YNL209W, strain ssb2, stronger effect = lower value 0.972 | S. cerevisiae deletion strains, locus YNL233W, strain BNI4, stronger effect = lower value 1 | S. cerevisiae deletion strains, locus YNL248C, strain rpa49, stronger effect = lower value 0.942 | S. cerevisiae deletion strains, locus YNL250W, strain rad50, stronger effect = lower value 0.992 | S. cerevisiae deletion strains, locus YNL271C, strain bni1, stronger effect = lower value 0.986 | S. cerevisiae deletion strains, locus YNL298W, strain CLA4, stronger effect = lower value 0.977 | S. cerevisiae deletion strains, locus YNL322C, strain KRE1 (second series), stronger effect = lower value 0.996 | S. cerevisiae deletion strains, locus YNL322C, strain KRE1, stronger effect = lower value 1.01 | S. cerevisiae deletion strains, locus YNR049C, strain mso1, stronger effect = lower value 1.01 | S. cerevisiae deletion strains, locus YNR052C, strain pop2, stronger effect = lower value 0.971 | S. cerevisiae deletion strains, locus YOL006C, strain TOP1, stronger effect = lower value 0.983 | S. cerevisiae deletion strains, locus YOL012C, strain htz1 0.994 | S. cerevisiae deletion strains, locus YOL147C, strain pex11, stronger effect = lower value 0.959 | S. cerevisiae deletion strains, locus YOR001W, strain rrp6, stronger effect = lower value 0.977 | S. cerevisiae deletion strains, locus YOR061W, strain CKA2, stronger effect = lower value 1 | S. cerevisiae deletion strains, locus YOR069W, strain VPS5, stronger effect = lower value 1.01 | S. cerevisiae deletion strains, locus YOR070C, strain gyp1, stronger effect = lower value 0.991 | S. cerevisiae deletion strains, locus YOR080W, strain dia2, stronger effect = lower value 1.03 | S. cerevisiae deletion strains, locus YOR083W, strain WHI5, stronger effect = lower value 0.937 | S. cerevisiae deletion strains, locus YOR106W, strain vam3, stronger effect = lower value 1 | S. cerevisiae deletion strains, locus YOR136W, strain idh2, stronger effect = lower value 0.981 | S. cerevisiae deletion strains, locus YOR144C, strain elg1, stronger effect = lower value 0.988 | S. cerevisiae deletion strains, locus YOR184W, strain ser1, stronger effect = lower value 0.934 | S. cerevisiae deletion strains, locus YOR231W, strain MKK1, stronger effect = lower value 0.984 | S. cerevisiae deletion strains, locus YOR265W, strain rbl2, stronger effect = lower value 0.995 | S. cerevisiae deletion strains, locus YOR290C, strain snf2, stronger effect = lower value 0.913 | S. cerevisiae deletion strains, locus YOR316C, strain cot1, stronger effect = lower value 0.968 | S. cerevisiae deletion strains, locus YPL051W, strain arl3, stronger effect = lower value 0.95 | S. cerevisiae deletion strains, locus YPL078C, strain atp4, stronger effect = lower value 0.925 | S. cerevisiae deletion strains, locus YPL106C, strain sse1, stronger effect = lower value 0.947 | S. cerevisiae deletion strains, locus YPL240C, strain hsp82, stronger effect = lower value 0.999 | S. cerevisiae deletion strains, locus YPL256C, strain CLN2, stronger effect = lower value 0.965 | S. cerevisiae deletion strains, locus YPR119W, strain clb2, stronger effect = lower value 0.968 | S. cerevisiae deletion strains, locus YPR141C, strain kar3, stronger effect = lower value 1.02 | S. cerevisiae deletion strains, locus YPR163C, strain tif3, stronger effect = lower value 0.977 | S. cerevisiae deletion strains, locus YPR167C, strain met16, stronger effect = lower value 0.985 | S. cerevisiae deletion strains, strain wtn01, stronger effect = lower value 0.953 | S. cerevisiae strains, strain wild type, stronger effect = lower value 1.01
active: S. cerevisiae deletion strains, locus YLR268W, strain sec22, stronger effect = lower value 0.88 | S. cerevisiae deletion strains, locus YLR418C, strain cdc73, stronger effect = lower value 0.764 | S. cerevisiae deletion strains, locus YML032C, strain rad52, stronger effect = lower value 0.896 | S. cerevisiae deletion strains, locus YMR223W, strain ubp8, stronger effect = lower value 0.899 | S. cerevisiae deletion strains, locus YNL307C, strain MCK1, stronger effect = lower value 0.791 | S. cerevisiae deletion strains, locus YOR270C, strain vph1, stronger effect = lower value 0.763
